Compounds with a hit are over-represented: about 7.9% of the library has one in this group of screens.
SW480 rerep: DNA re-replication induction in SW480 cells; SW480 DNA re-replication, Hoechst DNA content imaging, 48 h; Potency, µM (series often up to 46.1 µM), without a hit: top-dose re-replication activation, usual class: activators; actives 1.8% (n = 340,000); AID 624297; further: % of control where 0% means no effect; nearly all actives have a fitted effect of over 55% in size
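First, 250 cells per well were seeded. Next, compound or vehicle (23 nL) was pinned in, plates sat 48 hr at 37 C. Finally Hoechst was added for 40 min before fluorescence scanning.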
MCF10A rereplic: inducers of DNA re-replication in MCF 10A breast cells; actives 2.9% (n = 350,000); Potency, µM (top dose mostly 46.1 µM), for inactives: at the highest dose activity, positive = re-replication, hits mostly activators; AID 624296; MCF 10A DNA re-replication, Hoechst nuclear intensity, 48 h; further: % of control where 0% means no effect; nearly all actives have a fitted effect of over 50% in size
HT1080 IDH1KD tx: toxicity to HT-1080 IDH1 knockdown cells (counter line); HT-1080 IDH1 knockdown viability, ATP luminescence, 48 h; Potency, µM (doses to about 46.1 µM), for the others: at the highest dose activity, negative = toxicity, most hits filed as cytotoxic; actives 2% (n = 360,000); AID 686971;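 further: 0% = DMSO wells and -100% = cell-free medium wells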
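HT-1080-IDH1KD cells (IDH1 knocked down), 750/well in RPMI with 5% FBS, treated with compound 48 h at 37 degrees C. Viability by CellTiter-Glo luminescence, normalised to DMSO and no-cell wells; concentration-response curves classed.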
KB-V1 cytotox: KB-V1 MDR subline cytotoxicity; Potency, µM (highest dose often 46.1 µM), most hits filed as cytotoxic; AID 1347076; actives 3.4% (n = 400,000); KB-V1 MDR cells viability, CellTiter-Glo, 72 h; further: on the % scale 0 is the no-effect control and ±100 the full control effect; nearly all actives have a fitted effect of over 60% in size
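qHTS viability screen in drug-selected KB-V1 MDR cells: 72 h compound treatment at 37 degrees C, ATP luminescence end point.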
HT1080NT lethal: kills 2HG-producing HT-1080-NT fibrosarcoma cells; HT-1080-NT fibrosarcoma viability, CellTiter-Glo ATP luminescence, 48 h; Potency, µM (titrated, usually from 46.1 µM), for the others: at the top dose activity, negative = less viability, most hits filed as cytotoxic; actives 1.6% (n = 360,000);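 further: NT is the 2HG producing partner of a matched IDH1 knockdown line; 0% = DMSO-treated cells and -100% = media-only wells without cells; nearly all actives have a fitted effect of over 55% in size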
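HT-1080-NT fibrosarcoma cells (2HG-overproducing), 750 cells/well in RPMI with 5% FBS, dosed after 2 h and incubated 48 h at 37C. CellTiter-Glo luminescence normalized to DMSO and no-cell wells; concentration-response curves fitted and classed.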
KB-3-1 cytotox: KB-3-1 parental cell cytotoxicity | KB-3-1 viability, CellTiter-Glo ATP luminescence, 72 h | Potency, µM (doses to about 46.1 µM), hits mostly cytotoxic | actives 1.4% (n = 400,000) | AID 1347075; further: on the % scale 0 is the no-effect control and ±100 the full control effect; nearly all actives have a fitted effect of over 60% in size
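KB-3-1 parental drug-naive adenocarcinoma cells in DMEM/10% FBS, incubated 72 h at 37 C with pin-transferred compounds across a concentration series. Viability by CellTiter-Glo luminescence; concentration-response curves fitted after normalization.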
The depositor's hits bear a star; i = inactive; ? = inconclusive; nt = no result shown; [ ] = remark or other dose. The call rests on the fitted dose curve; in most records, active means well fitted curve in the direction sought with a large enough effect; inconclusive means small, poorly fitted or top-dose-only effect, or another doubt; inactive means no such curve, though single readings can be large; an effect the other way counts as inactive or inconclusive. Potency means the concentration at half of the fitted maximal effect.

SMILES	SW480 rerep	MCF10A rereplic	HT1080 IDH1KD tx	KB-V1 cytotox	HT1080NT lethal	KB-3-1 cytotox
Cc1cccc(N2CCN(C(=O)CCNC(=O)Cn3ccc4ccccc4c3=O)CC2)c1C	2.2%	1.3%	0.9%	20.6µM*	-0.5%	i
CC1=CC(C)(C)N(C(=O)CSc2nnc(C)s2)c2ccc(C)cc21	-0.8%	1.3%	7.0%	?	-3.8%	i
COc1cc(C=O)ccc1OCc1ccncc1	-16.3%	-6.1%	-1.1%	i	0.3%	i
Cc1c(CC(=O)N2CCCCC2)c(=O)oc2cc(O)ccc12	nt	nt	nt	i	nt	i
Cc1occc1C(=O)NNC(=O)COc1ccc(Br)cc1Br	1.0%	4.3%	-9.5%	14.6µM*	-0.7%	i
CCOc1ccc(N(CC(=O)Nc2ccc(F)c(F)c2)S(=O)(=O)c2c(C)noc2C)cc1	-6.6%	-3.3%	-2.7%	i	0.0%	i
O=c1oc2c(CN3CCN(CCO)CC3)c(O)ccc2cc1-c1ccccn1	6.51µM*	8.2µM*	6.3%	?	-1.7%	i
COC(=O)c1ccc(CSc2nnc(Nc3ccccc3OC)s2)o1	16.8%	9.2µM*	-10.6%	i	?	i
CC(C)CNc1nc(N)c([N+](=O)[O-])c(N2CCCCCC2)n1	16.3%	?	?	9.2µM*	?	18.4µM*
CCOC(=O)N1CCN(C(=O)C2CCCN(S(=O)(=O)c3ccc(F)cc3)C2)CC1 (stereo not given)	-10.1%	-3.2%	1.9%	i	29.4%	i
CCOc1cc(C=C2C(=O)c3ccccc3C2=O)ccc1OCC(=O)Nc1ccc(C)cc1	-1.3%	0.2%	12.6%	i	8.1%	i
COc1ccc(-c2cc(CNc3nc(NC(C)C)nc4cc(-c5ccccc5)sc34)on2)cc1	nt	nt	11.6µM*	20.6µM*	10.3µM*	?
CSCC[C@H](NC(=O)OC(C)(C)C)C(=O)N1CCC(C(=O)N[C@@H](C)C(=O)O)CC1	0.5%	2.9%	-13.6%	i	-0.7%	i
Cc1cccc(N2C(=O)c3cccc4c(N)ccc(c34)C2=O)c1	8.2µM*	?	-2.7%	i	-2.5%	i
O=C1CC(c2cccc(Br)c2)c2cc3c(cc2N1)CCC3 (stereo not given)	-3.1%	?	4.47µM*	7.31µM*	4.47µM*	18.4µM*
CCCCCCn1c(N2CCN(c3cccc(Cl)c3)CC2)nc2c1c(=O)[nH]c(=O)n2C	-2.1%	?	-5.5%	16.4µM*	-0.3%	?
CN(C)S(=O)(=O)c1ccccc1C#N	-6.1%	19.1%	13.9%[9.24 µM]	i	0.6%	i
CCc1ccc2oc(-c3ccc(OC)cc3)cc(=Nc3c(C)n(C)n(-c4ccccc4)c3=O)c2c1	-55.5%	?	-1.3%	9.2µM*	-0.1%	?
Cc1ccc(OCCN2CCN(c3ncnc4sc(C)c(C)c34)CC2)cc1	?	23.1µM*	-26.2%	i	-21.3%	?
COc1ccc(/C=C/C(=O)N(c2ccccn2)C2CCCCC2)cc1OC	-13.0%	-2.9%	-0.7%	i	21.1%	i
CC(C)CCN1C(=O)c2cccc3c(N)ccc(c23)C1=O	23.1µM*	14.6µM*	-30.0%	i	-17.7%	i
CC1CCCCC1NC(=O)CCCn1c(=S)[nH]c2ccsc2c1=O (stereo not given)	?	0.2%	-2.3%	i	-8.2%	i
C#CC[N+]1(CC#Cc2cccc(C)c2)CCCCC1	-2.1%	1.6%	?	i	-21.6%	?
Cc1ccc(NC(=O)N2CCC3(CC2)Oc2ccccc2C(=O)N3Cc2ccc(F)cc2)cc1	nt	nt	nt	i	nt	i
CCCCc1ccc(NC(=O)Nc2cnccn2)cc1	?	22.1%	?	?	?	11.6µM*
SMILES	SW480 rerep	MCF10A rereplic	HT1080 IDH1KD tx	KB-V1 cytotox	HT1080NT lethal	KB-3-1 cytotox
COc1ccc2oc(=O)c(C(=O)Nc3ccccc3O)cc2c1	-1.9%	2.6%	-0.9%	i	0.7%	i
Cc1cccc2cc(/C=N/NC(=O)CN3CCOCC3)c(Cl)nc12	-4.8%	-0.6%	1.5%	18.4µM*	1.8%	i
CC1(C(=O)NCC2CCOCC2)Cc2c(-c3cccc(C(F)(F)F)c3)ccnc2O1 (stereo not given)	nt	nt	3.66µM*	?	?	?
NC(=O)C1(N2CCCCC2)CCN(c2nc(-c3ccc(Br)cc3)cs2)CC1	-3.4%	?	23.8%	23.1µM*	14.0%	i
CCc1ccc(CN(C)C(=O)C2CCC(=O)N(CCCN3CCCC3=O)C2)cc1 (stereo not given)	2.2%	-5.1%	6.2%	?	9.0%	i
O=C(Cc1cccs1)N/N=C\c1ccc([N+](=O)[O-])s1	3.7%	?	-27.6%	i	?	i
COCCCn1c(C(=O)N2CCOCC2)cc2c(=O)n3cccc(C)c3nc21	-3.1%	15.3%	5.1%	?	4.6%	i
COc1ccc(-c2c(C)c3ccc(O)cc3oc2=O)cc1	-14.9%	18.9%	-7.6%	i	-2.4%	i
O=C(CSc1nnc(COc2cccc3cccnc23)o1)c1ccc(F)cc1	-1.7%	-7.4%	5.01µM*	i	10µM*	i
O=C1CC(c2ccccc2)CC2=C1C=Nc1ccccc1N2 (stereo not given)	14.6µM*	18.4µM*	?	?	?	?
CCn1nc(NC(=O)Cc2ccc(OC)cc2)c2cc3cc(C)ccc3nc21	7.31µM*	1.84µM*	0.0%	i	12.9%	?
O=C(N/N=C/C=C/c1ccccc1)c1n[nH]c2c1CCC2	2.06µM*	1.46µM*	1.3µM*	1.03µM*	1.84µM*	1.3µM*
O=C(OCCCc1cc2ccccc2c(=O)o1)c1ccc(F)cc1	-27.4%[9.22 µM]	-11.5%	2.2%	i	0.0%	i
COc1ccccc1N(C)S(=O)(=O)c1ccc(Cl)c(C(=O)NNC(=O)c2ccccc2O)c1	2.9%	12.0%	-1.4%	i	-4.2%	?
Cc1ccc(C(O)(C(=O)NN(C(=O)c2ccccc2)c2ccccc2)c2ccc(C)cc2)cc1	?	13.6%	-21.4%	i	-17.7%	i
Cc1ccc(/C=C/c2nc3ccccc3c(=O)[nH]2)cc1	?	?	-12.0%	i	-5.3%	i
CN1CCN(C(c2cccc(C(F)(F)F)c2)c2nnnn2C(C)(C)C)CC1 (stereo not given)	1.9%	-6.9%	-2.3%	?	2.0%	i

High-throughput results: PubChem, National Center for Advancing Translational Sciences (NCATS)
